Inconclusive results are not listed. The source made the active and inactive calls. The call rests on the fitted dose curve; in most records, active means well fitted cell-killing curve with a large enough effect; inconclusive means small, poorly fitted or top-dose-only effect; inactive means flat fitted curve, though single readings scatter.
Assay: MultiTox-Fluor Cytotoxicity Assay - LYMP1-001 - Live Cells (AID 947)
Conditions: LYMP1-001 lymphoblastoid cells, live-cell protease fluorescence viability; series mostly up to 92.2 µM

| Structure (SMILES) | outcome |
| --- | --- |
| ClCc1ccccc1 | inactive |
| CCC/C=N/O | inactive |
| COc1c(C(C)(C)C)cc([N+](=O)[O-])c(C)c1[N+](=O)[O-] | inactive |
| O=S(=O)(Cl)c1ccccc1 | inactive |
| C=CCOCC1CO1 (stereo not drawn) | inactive |
| ClC(Cl)(Cl)C(Cl)(Cl)Cl | inactive |
| CCOC(=O)C1OC1(C)c1ccccc1 (stereo not drawn) | inactive |
| C/C=C/CC#N | inactive |
| ClC(Cl)C(Cl)Cl | inactive |
| C=CCCl | inactive |
| Oc1c(Cl)cccc1Cl | inactive |
| Brc1cccc(-c2ccccc2)c1 | inactive |
| C=CCO | inactive |
| OCCCCO | inactive |
| Nn1cnnc1 | inactive |
| BrCCc1ccccc1 | inactive |
| Cc1ccccc1[N+](=O)[O-] | inactive |
| Cc1ccc(N)c(C)c1 | inactive |
| C1CC2OC2CC1C1CO1 (stereo not drawn) | inactive |
| CN(C)C(=O)Cl | inactive |
| CC(=O)NNc1ccccc1 | inactive |
| O=C(Cl)OCc1ccccc1 | inactive |
| C=CC(=O)OC | inactive |
| CCN(CC)N=O | inactive |
| OCC(Cl)CCl (stereo not drawn) | inactive |
| CC(C)CON=O | inactive |
| CC(C)(Cl)[N+](=O)[O-] | inactive |
| C[N+](=O)[O-] | inactive |
| CC(C)OC(=O)Cc1ccccc1 | inactive |
| ClCC(Br)CBr (stereo not drawn) | inactive |

Assay: Cell Viability - LYMP1-002 - Assay at 16 hr (AID 948)
Conditions: LYMP1-002 lymphoblastoid cell viability; series mostly up to 92.2 µM
In short: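 Acute cytotoxicity is scored as a concentration-dependent fall in intracellular ATP in a human lymphoblastoid line (LYMP1-002) after 16 hr compound exposure at 37 C, measured by luciferase luminescence.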

| Structure (SMILES) | outcome |
| --- | --- |
| CC(C#N)CCC#N (stereo not drawn) | inactive |
| Nc1cc(Cl)ccc1Cl | inactive |
| Nc1cccc(Cl)c1 | inactive |
| ClCc1ccccc1 | inactive |
| CCC/C=N/O | inactive |
| COc1c(C(C)(C)C)cc([N+](=O)[O-])c(C)c1[N+](=O)[O-] | inactive |
| O=S(=O)(Cl)c1ccccc1 | inactive |
| C=CCOCC1CO1 (stereo not drawn) | inactive |
| c1ccoc1 | inactive |
| Clc1ccccc1 | inactive |
| ClC(Cl)(Cl)C(Cl)(Cl)Cl | inactive |
| CCOC(=O)C1OC1(C)c1ccccc1 (stereo not drawn) | inactive |
| ClC(Cl)C(Cl)Cl | inactive |
| C=CCCl | inactive |
| Oc1c(Cl)cccc1Cl | inactive |
| Brc1cccc(-c2ccccc2)c1 | inactive |
| C=CCO | inactive |

| Structure (SMILES) | outcome |
| --- | --- |
| OCCCCO | inactive |
| Nn1cnnc1 | inactive |
| Cc1ccccc1[N+](=O)[O-] | inactive |
| Cc1ccc(N)c(C)c1 | inactive |
| C1CC2OC2CC1C1CO1 (stereo not drawn) | inactive |
| CC(=O)NNc1ccccc1 | inactive |
| Cc1ccc(N=C=O)cc1N=C=O | inactive |
| O=C(Cl)OCc1ccccc1 | inactive |
| C=CC(=O)OC | inactive |
| CCN(CC)N=O | inactive |
| OCC(Cl)CCl (stereo not drawn) | inactive |
| CC(C)CON=O | inactive |
| CC(C)(Cl)[N+](=O)[O-] | inactive |
| C[N+](=O)[O-] | inactive |
| CC(C)OC(=O)Cc1ccccc1 | inactive |
| ClCC(Br)CBr (stereo not drawn) | inactive |
